From PubChem BioAssay come the findings set out here.

SMILES strings stand for the structures. Records with an inconclusive call do not appear. Activity calls are given as the source filed them. Rule as the data show it, unless noted: active = percent of DMSO control GFP below about 86%; inactive = the rest, inconclusive results apart.

A short description of assay [1]: yeast TOR pathway RPL19A-GFP modulators, primary screen, cell-based, S. cerevisiae, multiplex flow cytometry (AID 1862).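 Also: lower values mimic rapamycin by blocking the RPL19A rise seen in DMSO cells.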 To be noted: S. cerevisiae RPL19A-GFP strain, flow cytometry fluorescence, 3 h; at 10 µM; stronger effect = lower value.
A short description of assay [2]: modulators of MEP2-GFP levels in yeast, primary screen, S. cerevisiae, multiplex flow cytometry (AID 1867;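 active = GFP response, as percent of the DMSO control, above the screen-wide mean plus 3 SD, about 139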;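 also: median GFP channel fluorescence of barcode-gated MEP2-GFP cells measured by flow cytometry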). The conditions noted are these: S. cerevisiae MEP2-GFP strain, 3 h, at 10 µM, stronger effect = higher value, 100% means same as DMSO wells.
Assay [3] in a line: modulators of CIT2-GFP expression in yeast, primary screen, S. cerevisiae, GFP fusion, multiplex flow cytometry (AID 1870;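 active = percent response above a set limit, the screen-wide mean plus 3 SD, cut at about 130% in these data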;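 also: barcoded CIT2-GFP strain pooled with four other GFP strains with rapamycin as positive control; median GFP fluorescence per well over plate mean of DMSO wells so 100% = DMSO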). To be noted: 3 h, at 10 µM, stronger effect = higher value.
Assay [4] is described as follows: modulators of LAP4-GFP expression in yeast, primary screen, S. cerevisiae, multiplex flow cytometry (AID 1873;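 active = GFP signal, as percent of the solvent control, above the screen mean plus 3 SD, about 149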). To be noted: 3 h, at 10 µM, stronger effect = higher value.
A short description of assay [5]: modulators of AGP1-GFP expression in yeast TOR pathway, primary screen, cell-based, multiplex flow cytometry, S. cerevisiae (AID 1887;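 active = GFP signal above the screen-wide mean plus 3 SD, that is over about 124.5% of the solvent control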;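 also: AGP1-GFP fusion strain of S. cerevisiae within a five-strain barcoded multiplex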). The conditions noted are these: 3 h, at 10 µM, stronger effect = higher value.
Assay [6] can be described thus: inhibitors of CD8+ T cell-vesicle binding, pilot screen, LFA-1/ICAM-1 modulator project, MLPCN validation set, flow cytometry (AID 2523;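 active = response below a set limit, under 55% cells CD8-positive and vesicle-bound, and CD8 cells' 90th-percentile brightness under 279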;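 as to vesicle binding response: mean PE anti-B7-1 fluorescence of CD8+ cells relative to row control; 100% = QL9-loaded vesicles with DMSO vehicle in the same plate row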). To be noted: 2C mouse CD8+ T cells, at 7 µM, stronger effect = lower value; double positive events: measured here: CD8+/vesicle+ event percentage.
The target of assay [7] is Integrin beta-1 (Homo sapiens) + Integrin alpha-4 (Homo sapiens) (UniProt P13612+P05556). Briefly: inhibition of HUTS-21 binding to VLA-4, pilot screen, VLA-4 allosteric modulator project, U937 cells, HUTS-21 mAb, flow cytometry, validation set (AID 2674;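 active = inhibition above 50%, about 3 SD of the validation set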;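 also: antibody binding induced by the VLA-4 ligand LDV present at three times its Kd; 0% = LDV ligand with antibody and no compound and 100% = antibody without LDV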). To be noted: HUTS-21 LIBS mAb binding, at 6.7 µM, stronger effect = higher value, binding induced by LDV ligand.
The nature of assay [8]: superoxide lowering in aged yeast cells, pilot screen, validation compound set (AID 2706;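 active = superoxide response below 65% of plate, a cut near 3 SD across the whole screen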;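 also: yeast exposed to compound for one week at 30 degrees C before staining; 100% = mean of all compound wells on the same plate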). To be noted: S. cerevisiae aging, superoxide DHE fluorescence; at 10 µM, stronger effect = lower value.
Assay [9] has as its target Beta-adrenergic receptor kinase 1 (Homo sapiens) (UniProt P25098). The experiment in a line: GRK2 binders displacing RNA aptamer, biochemical, validation, human GRK2, bead flow cytometry (AID 488806;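 active = aptamer binding inhibition above 30%, about 3 SD of noise from non-fluorescent compounds; inactive = inhibition at or below 30%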). To be noted: bead-bound GRK2, FAM-aptamer displacement, at 10 µM, stronger effect = higher value.
In assay [10] the target is Beta-2 adrenergic receptor (Homo sapiens) (UniProt P07550). Briefly: beta2AR agonists driving receptor internalization, pilot screen, cell-based, FAP fluorogen, flow cytometry, validation set (AID 504459;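 active = percent response above 42, roughly 3 SD of non-fluorescent test compounds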;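 also: agonist-driven loss of surface beta2AR via internalization measured by FAP dye flow cytometry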). The conditions noted are these: Am2.2-beta2AR cells, FAP surface receptor flow cytometry; at 10 µM; stronger effect = higher value.
The nature of assay [11]: yeast V-ATPase proton transport modulators, S. cerevisiae, pHLuorin, HTS validation (AID 504600; in the data active = response above about 15%;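 also: plate controls were DMSO for no effect and reference compound for full effect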). To be noted: S. cerevisiae pHLuorin cytosolic pH, at 10 µM, stronger effect = higher value.
The subject of assay [12] is anti-desmoglein-3 scFv antibody binding to human DSG3. Briefly: inhibitors of anti-DSG3 scFv binding to DSG3, pilot screen, biochemical, validation compound set, bead-based, flow cytometry (AID 588368;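 active = binding below the plate cutoff, the plate median minus 3 SD, with a reading above zero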;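 also: signal is the median channel fluorescence of bead-bound GFP antibody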). To be noted: Protein G beads, DSG3-Fc, scFv-GFP binding, at 10 µM, stronger effect = lower value.
Assay [13] in a line: inhibitors of fungal efflux pumps CDR1, CDR2, MDR1, pilot screen, validation compound set, multiplex, phenotypic (AID 588506;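 active = efflux inhibition above 0.42, the validation set average plus 4 SD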;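 also: Nile Red retained in cells so higher fluorescence means more efflux inhibition; 0 = negative control wells and 1 = enniatin B 25 µM full block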). The conditions noted are these: S. cerevisiae pump-expressing triplex, Nile Red efflux flow cytometry; at 10 µM; stronger effect = higher value; the pumps come from Candida albicans.
The target of assay [14] is ATP-binding cassette sub-family B member 6 (Homo sapiens) (UniProt Q9NP58). The experiment in a line: ABCB6 transporter inhibitors, pilot screen, K562-ABCB6 cells, flow cytometry, validation set (AID 588550;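 active = inhibition above the screen-wide mean plus 3 SD, about 51%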;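 also: 0% = DMSO wells and 100% = benzethonium chloride 70 µM positive control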). To be noted: K562-ABCB6 porphyrin accumulation, 1 h, at 10 µM, stronger effect = higher value.
Assay [15] can be described thus: promoters of myeloid differentiation in arrested cells, primary screen, cell-based, GFP/MAC1 double positive, flow cytometry, validation set (AID 588685;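 active = differentiation response of at least 50%, scaled between solvent and reference control, from cells with both markers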;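 also: compound exposure lasts four days before antibody staining and flow analysis; 0% = DMSO wells and 100% = 5 µM fulvestrant positive control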). The conditions noted are these: ER-HoxA9 marrow cells, stronger effect = higher value, normalized: vehicle 0, fulvestrant 100.
Assay [16] has as its target AP-2 complex subunit beta (Homo sapiens) (UniProt P63010). Briefly: inhibitors of arrestin peptide binding to AP2, pilot screen, biochemical, validation set, GST-AP2 beads, flow cytometry (AID 504541;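 active = inhibition above 54%, about 3 SD of non-fluorescent compounds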;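 also: AP2 carries R879A mutation and is captured from E. coli lysate; bead-bound FITC arrestin peptide fluorescence measuring arrestin peptide binding to AP2; 0% = DMSO wells and 100% = excess unlabeled arrestin peptide control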). To be noted: FITC arrestin peptide, at 10 µM, stronger effect = higher value, AP2 beta2 appendage fragment, R879A mutant.

Chain of AP-2 complex subunit beta (Homo sapiens) (P63010 whole entry, looked up, the tested form may be a part, one chain of several): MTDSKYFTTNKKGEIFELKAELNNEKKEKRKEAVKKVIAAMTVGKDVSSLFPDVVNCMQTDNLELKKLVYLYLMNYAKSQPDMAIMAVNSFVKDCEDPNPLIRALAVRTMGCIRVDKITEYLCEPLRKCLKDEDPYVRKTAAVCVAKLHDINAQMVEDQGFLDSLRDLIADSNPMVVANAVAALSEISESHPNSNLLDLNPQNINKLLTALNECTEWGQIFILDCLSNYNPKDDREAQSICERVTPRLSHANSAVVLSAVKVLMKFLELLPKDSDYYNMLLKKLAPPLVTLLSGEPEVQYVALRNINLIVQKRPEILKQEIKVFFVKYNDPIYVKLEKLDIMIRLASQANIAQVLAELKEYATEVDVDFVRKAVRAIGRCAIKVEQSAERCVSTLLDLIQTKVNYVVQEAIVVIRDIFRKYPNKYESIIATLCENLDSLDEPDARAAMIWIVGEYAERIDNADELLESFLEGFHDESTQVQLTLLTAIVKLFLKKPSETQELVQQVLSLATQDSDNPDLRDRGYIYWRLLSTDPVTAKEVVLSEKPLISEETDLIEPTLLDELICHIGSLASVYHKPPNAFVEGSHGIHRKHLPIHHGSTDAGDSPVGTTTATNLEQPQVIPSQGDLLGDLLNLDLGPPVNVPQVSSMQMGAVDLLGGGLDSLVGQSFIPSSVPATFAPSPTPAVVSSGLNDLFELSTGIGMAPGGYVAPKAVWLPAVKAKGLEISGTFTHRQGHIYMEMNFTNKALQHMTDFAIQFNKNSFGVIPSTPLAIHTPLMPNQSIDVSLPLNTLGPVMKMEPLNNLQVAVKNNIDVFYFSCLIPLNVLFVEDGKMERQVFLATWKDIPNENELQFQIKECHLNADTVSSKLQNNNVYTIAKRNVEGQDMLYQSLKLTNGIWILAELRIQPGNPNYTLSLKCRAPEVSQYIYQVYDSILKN
Chain of Beta-2 adrenergic receptor (Homo sapiens) (P07550 whole entry, looked up): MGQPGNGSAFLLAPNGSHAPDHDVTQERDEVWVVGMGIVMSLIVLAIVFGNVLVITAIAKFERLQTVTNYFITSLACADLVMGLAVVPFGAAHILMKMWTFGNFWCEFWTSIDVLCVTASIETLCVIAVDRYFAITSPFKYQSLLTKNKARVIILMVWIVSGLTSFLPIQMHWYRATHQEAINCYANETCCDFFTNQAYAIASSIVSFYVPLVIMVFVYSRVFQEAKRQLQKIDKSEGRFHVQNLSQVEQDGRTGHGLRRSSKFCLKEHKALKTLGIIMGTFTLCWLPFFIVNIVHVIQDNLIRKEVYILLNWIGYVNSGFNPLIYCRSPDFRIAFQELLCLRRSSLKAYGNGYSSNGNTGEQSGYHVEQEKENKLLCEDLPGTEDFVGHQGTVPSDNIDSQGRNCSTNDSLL
Chain of Beta-adrenergic receptor kinase 1 (Homo sapiens) (P25098 whole entry, looked up): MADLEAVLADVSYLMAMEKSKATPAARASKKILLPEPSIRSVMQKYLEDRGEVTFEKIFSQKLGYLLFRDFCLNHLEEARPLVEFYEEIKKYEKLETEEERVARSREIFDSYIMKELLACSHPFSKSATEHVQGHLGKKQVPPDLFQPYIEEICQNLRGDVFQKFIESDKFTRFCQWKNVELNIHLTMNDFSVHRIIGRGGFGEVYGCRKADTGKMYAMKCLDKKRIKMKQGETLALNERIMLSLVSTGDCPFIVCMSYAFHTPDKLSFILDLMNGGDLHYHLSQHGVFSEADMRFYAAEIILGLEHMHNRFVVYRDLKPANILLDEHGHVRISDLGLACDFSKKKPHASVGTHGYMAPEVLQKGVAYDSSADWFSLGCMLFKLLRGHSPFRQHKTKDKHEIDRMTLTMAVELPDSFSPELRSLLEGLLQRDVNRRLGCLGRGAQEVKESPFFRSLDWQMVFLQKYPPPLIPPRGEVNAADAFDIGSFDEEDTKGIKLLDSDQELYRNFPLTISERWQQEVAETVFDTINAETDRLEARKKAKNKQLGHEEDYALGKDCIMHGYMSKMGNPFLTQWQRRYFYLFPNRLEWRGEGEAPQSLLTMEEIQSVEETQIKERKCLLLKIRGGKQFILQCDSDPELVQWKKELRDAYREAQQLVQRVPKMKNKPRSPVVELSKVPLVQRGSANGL
Chain of ATP-binding cassette sub-family B member 6 (Homo sapiens) (Q9NP58 whole entry, looked up): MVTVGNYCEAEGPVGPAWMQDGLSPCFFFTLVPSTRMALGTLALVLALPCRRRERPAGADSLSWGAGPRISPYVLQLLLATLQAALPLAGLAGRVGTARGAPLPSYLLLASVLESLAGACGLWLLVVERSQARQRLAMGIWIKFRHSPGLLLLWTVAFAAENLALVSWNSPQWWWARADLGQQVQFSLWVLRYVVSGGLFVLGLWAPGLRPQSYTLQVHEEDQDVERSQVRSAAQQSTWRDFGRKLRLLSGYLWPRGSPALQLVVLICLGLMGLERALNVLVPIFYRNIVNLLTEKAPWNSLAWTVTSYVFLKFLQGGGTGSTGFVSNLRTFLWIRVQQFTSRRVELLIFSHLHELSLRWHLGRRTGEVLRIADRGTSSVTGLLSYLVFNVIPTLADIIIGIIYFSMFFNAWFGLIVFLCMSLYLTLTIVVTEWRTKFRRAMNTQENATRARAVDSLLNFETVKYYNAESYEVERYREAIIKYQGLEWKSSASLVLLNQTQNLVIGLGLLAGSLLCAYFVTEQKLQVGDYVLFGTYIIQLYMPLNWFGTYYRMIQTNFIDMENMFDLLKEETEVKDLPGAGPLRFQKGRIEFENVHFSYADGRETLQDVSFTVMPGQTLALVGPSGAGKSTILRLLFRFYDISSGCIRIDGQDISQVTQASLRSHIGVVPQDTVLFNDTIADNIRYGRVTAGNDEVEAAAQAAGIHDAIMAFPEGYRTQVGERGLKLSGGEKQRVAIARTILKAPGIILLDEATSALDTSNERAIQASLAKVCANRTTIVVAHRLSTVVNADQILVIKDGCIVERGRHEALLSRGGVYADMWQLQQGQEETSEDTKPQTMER
Chain of Integrin beta-1 (Homo sapiens) + Integrin alpha-4 (Homo sapiens) (P05556 whole entry, looked up): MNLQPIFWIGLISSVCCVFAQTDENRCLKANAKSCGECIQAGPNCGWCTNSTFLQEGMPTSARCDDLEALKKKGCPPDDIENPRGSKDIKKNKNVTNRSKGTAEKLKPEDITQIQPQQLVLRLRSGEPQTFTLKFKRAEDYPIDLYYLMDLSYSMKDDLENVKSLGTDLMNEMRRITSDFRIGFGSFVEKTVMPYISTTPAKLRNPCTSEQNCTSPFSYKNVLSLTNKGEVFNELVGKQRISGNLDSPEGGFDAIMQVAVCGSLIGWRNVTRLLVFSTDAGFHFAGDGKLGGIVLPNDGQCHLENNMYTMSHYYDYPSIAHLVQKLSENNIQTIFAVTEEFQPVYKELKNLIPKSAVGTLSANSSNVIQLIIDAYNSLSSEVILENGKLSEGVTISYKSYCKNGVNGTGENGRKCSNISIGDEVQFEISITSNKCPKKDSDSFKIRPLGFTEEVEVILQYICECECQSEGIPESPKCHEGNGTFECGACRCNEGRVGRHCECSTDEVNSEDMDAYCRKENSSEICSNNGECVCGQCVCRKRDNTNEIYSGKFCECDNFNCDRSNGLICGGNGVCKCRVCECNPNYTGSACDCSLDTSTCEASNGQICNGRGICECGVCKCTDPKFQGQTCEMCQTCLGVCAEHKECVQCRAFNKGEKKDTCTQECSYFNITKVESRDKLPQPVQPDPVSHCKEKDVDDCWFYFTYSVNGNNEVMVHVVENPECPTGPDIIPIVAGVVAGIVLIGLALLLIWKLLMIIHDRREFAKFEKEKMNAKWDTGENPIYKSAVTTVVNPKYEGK
Chain of Integrin beta-1 (Homo sapiens) + Integrin alpha-4 (Homo sapiens) (P13612 whole entry, looked up): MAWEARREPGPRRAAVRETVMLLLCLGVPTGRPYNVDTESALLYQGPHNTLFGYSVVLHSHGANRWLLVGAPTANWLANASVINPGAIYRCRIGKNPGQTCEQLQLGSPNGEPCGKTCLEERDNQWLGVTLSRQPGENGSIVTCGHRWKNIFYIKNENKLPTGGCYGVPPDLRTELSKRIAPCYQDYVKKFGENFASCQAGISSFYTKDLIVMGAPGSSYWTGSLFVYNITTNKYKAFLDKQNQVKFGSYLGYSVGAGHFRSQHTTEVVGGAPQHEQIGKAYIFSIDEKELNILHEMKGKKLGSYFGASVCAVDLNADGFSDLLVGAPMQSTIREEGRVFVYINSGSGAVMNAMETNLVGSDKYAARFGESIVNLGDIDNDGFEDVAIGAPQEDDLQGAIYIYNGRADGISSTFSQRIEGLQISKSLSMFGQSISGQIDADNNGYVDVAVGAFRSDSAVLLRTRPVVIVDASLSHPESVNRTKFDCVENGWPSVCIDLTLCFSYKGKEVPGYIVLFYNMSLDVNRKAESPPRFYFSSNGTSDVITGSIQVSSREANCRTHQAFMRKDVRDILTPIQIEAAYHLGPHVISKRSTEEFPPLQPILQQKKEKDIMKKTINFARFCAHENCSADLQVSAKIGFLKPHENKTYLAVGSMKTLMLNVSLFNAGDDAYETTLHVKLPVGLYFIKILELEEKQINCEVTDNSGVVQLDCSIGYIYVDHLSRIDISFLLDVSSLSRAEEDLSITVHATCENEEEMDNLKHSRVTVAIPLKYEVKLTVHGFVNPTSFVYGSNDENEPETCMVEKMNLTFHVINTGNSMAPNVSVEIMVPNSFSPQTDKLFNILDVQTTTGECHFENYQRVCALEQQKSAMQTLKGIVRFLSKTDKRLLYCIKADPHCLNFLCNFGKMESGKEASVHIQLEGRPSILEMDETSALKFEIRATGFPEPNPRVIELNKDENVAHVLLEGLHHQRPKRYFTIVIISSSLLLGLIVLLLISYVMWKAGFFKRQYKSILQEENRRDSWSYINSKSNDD

Consider `COc1cc(Cl)cc2c1Sc1ccccc1/C2=C/CCN(C)C`, for which the percent of DMSO control GFP in assay [1] is 97.1% (inactive). In addition, the GFP response vs DMSO in assay [2] is 105% (inactive); in [4], 93.7% (inactive). Besides, the percent response of DMSO control in [3] is 94.9% (inactive). In addition, the GFP response, % of DMSO in assay [5] was 92.6% (inactive). Further, in assay [6], the double positive events was 63.9%. In addition, in assay [6], the vesicle binding response was 1310% (inactive). Besides, the inhibition in assay [7] is -7.47% (inactive); in [14] it was 0% (inactive). Moreover, the superoxide response (% of plate) in assay [8] was 104% (inactive). Also, the aptamer binding inhibition in assay [9] is -8% (inactive). Further, the response is 20% (inactive) in assay [10] and 0.4% (inactive) in [11]. Moreover, the binding (% of control) in assay [12] was 110% (inactive). Further, the efflux inhibition (fraction of control) in assay [13] was -0.09 (inactive). Also, the differentiation response in [15] was -2.64% (inactive).
Consider `COc1ccc(CN(CCN(C)C)c2ccccn2)cc1`, for which the percent of DMSO control GFP in [1] is 102% (inactive). In addition, the figures for the GFP response vs DMSO in [2] and in [4] were 107% (inactive) and 103% (inactive), respectively. Moreover, in [3], the percent response of DMSO control was 108% (inactive). Further, in assay [5], the GFP response, % of DMSO was 107% (inactive). For the same molecule, in assay [6], the double positive events worked out at 60.3%. For the same molecule, the vesicle binding response in [6] is 60% (inactive). The inhibition was 2.66% (inactive) in assay [7], -5.39% (inactive) in assay [16] and 4% (inactive) in assay [14]. The superoxide response (% of plate) in assay [8] is 109% (inactive). In assay [9], the aptamer binding inhibition is 0% (inactive). Further, the response in assay [10] was -10.3% (inactive); in assay [11], 0.3% (inactive). For the same molecule, the binding (% of control) in assay [12] is 99.3% (inactive). Moreover, the differentiation response in [15] is 2.2% (inactive).
On to `Nc1nnc(-c2cccc(Cl)c2Cl)c(N)n1`, for which, in [1], the percent of DMSO control GFP is 101% (inactive). For the same molecule, the values for the GFP response vs DMSO in assay [2] and in [4] were 108% (inactive) and 100% (inactive), respectively. For the same molecule, in [3], the percent response of DMSO control is 103% (inactive). For the same molecule, the GFP response, % of DMSO in assay [5] was 103% (inactive). Besides, the double positive events in assay [6] was found to be 49.8%. In assay [6], the vesicle binding response was 120% (inactive). Further, the inhibition in assay [7] is 9.63% (inactive); in assay [16], -13.2% (inactive); in [14], 4% (inactive). In [8], the superoxide response (% of plate) was 110% (inactive). For the same molecule, the aptamer binding inhibition in assay [9] was 2% (inactive). The response in [10] was 6.9% (inactive); in [11], -3.91% (inactive). Also, the binding (% of control) in assay [12] is 94.9% (inactive). Also, the differentiation response in [15] is -8.96% (inactive).
As to `CC1(C(=O)O)CCC(C(=O)NC2CCCCCC2)C1(C)C` (stereo unspecified), the percent of DMSO control GFP in assay [1] is 103% (inactive). Besides, the GFP response vs DMSO in assay [2] is 106% (inactive); in [4], 110% (inactive). Besides, in assay [3], the percent response of DMSO control is 93.9% (inactive). In assay [5], the GFP response, % of DMSO was 100% (inactive). For the same molecule, in assay [6], the double positive events is 67.7%. Moreover, the vesicle binding response in [6] is 157% (inactive). Further, the inhibition in assay [7] is 28.3% (inactive); in [16], -8.9% (inactive); in assay [14], 7% (inactive). The superoxide response (% of plate) in assay [8] is 99.3% (inactive). Also, in [9], the aptamer binding inhibition is 3% (inactive). The response is 10.4% (inactive) in assay [10] and -1.45% (inactive) in [11]. In addition, in assay [12], the binding (% of control) was 102% (inactive). Besides, the efflux inhibition (fraction of control) in [13] is -0.54 (inactive). Moreover, the differentiation response in assay [15] was -5.68% (inactive).
With `CN(C)C(=O)C12CCC(C)(c3nc4ccccc4nc31)C2(C)C` (stereo unspecified), the percent of DMSO control GFP in assay [1] was 104% (inactive). Moreover, the GFP response vs DMSO is 101% (inactive) in assay [2] and 99.4% (inactive) in assay [4]. Besides, the percent response of DMSO control in assay [3] was 106% (inactive). Also, the GFP response, % of DMSO in assay [5] is 99.3% (inactive). Further, in [6], the double positive events was 62.9%. Besides, the vesicle binding response in [6] was 190% (inactive). In addition, the inhibition in assay [7] was 0.69% (inactive); in assay [16], 9.98% (inactive); in assay [14], 5% (inactive). Besides, the superoxide response (% of plate) in [8] was 95.4% (inactive). Further, the aptamer binding inhibition in assay [9] was -1% (inactive). In addition, the response in [11] was 1.66% (inactive). Besides, the binding (% of control) in assay [12] is 103% (inactive). For the same molecule, the efflux inhibition (fraction of control) in assay [13] was -0.09 (inactive). For the same molecule, the differentiation response in assay [15] was 1.41% (inactive).
